Measurements from PubChem BioAssay (NCATS).
Results filed as inconclusive are left out. Activity calls are given as the source filed them. Calls follow the shape of the dose curve; as a rule, active = well fitted inhibition curve with a large enough effect; inconclusive = small, poorly fitted or top-dose-only effect; inactive = flat fitted curve, though single readings scatter.

Key:
CRL-7250 = normal cell line; assay: Cytotoxic Profiling of Annotated Libraries Using Quantitative High-Throughput Screening (AID 1296008); conditions: Five cell lines viability, CellTiter-Glo ATP luminescence, 48-72 h; max response: active compounds read low; also: potency is read from the fitted curve at half-maximal effect; as to max response: % is scaled to controls: 0 for no effect and ±100 for the full control effect
In short: (§1)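 Cytotoxicity was measured as CellTiter-Glo ATP luminescence, read after 10 min at room temperature. Compound treatment of the cells lasted 48 or 72 hr at 37 degrees Celsius in a qHTS format.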

HaCat [1] = assay: as above; conditions: Five cell lines viability, CellTiter-Glo ATP luminescence, 48-72 h; max response: active compounds read low
In short: as §1

KB-3-1 = assay: as above; conditions: Five cell lines viability, CellTiter-Glo ATP luminescence, 48-72 h; max response: active compounds read low
In short: as §1

NIH3T3 = assay: as above; conditions: Five cell lines viability, CellTiter-Glo ATP luminescence, 48-72 h; max response: active compounds read low
In short: as §1

HACAT [2] = assay: qHTS assay to identify novel small-molecules to repurpose for Merkel cell carcinoma treatment (AID 1296009); conditions: MCC and control cell lines, CellTiter-Glo viability, 72 h; at 44.8 µM (top of the series) unless noted
In short: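 72 hr, 37 degree celsius; NPC 8-pt / MIPE 11-pt dose response; compound pinned in DMSO; CellTiter-Glo, 10 min RT, luminescence; normalized to no-cell and DMSO controls.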
Also: nearly all actives have a fitted effect of over 60% in size.

CC(C)[C@@H](c1ccc(C(F)(F)F)cc1CN(Cc1cc(C(F)(F)F)cc(C(F)(F)F)c1)c1nnn(C)n1)N1CCC(C(=O)O)CC1
inactive: max response (CRL-7250) -8.05% | outcome (HaCat [1]) | max response (KB-3-1) -11.9% | max response (NIH3T3) 4.8% | outcome (HACAT [2])

COc1ccc(C2(N(C)C(=O)c3ccc(NC(=O)c4ccco4)cc3)CCOCC2)cc1
inactive: max response (CRL-7250) -25.1% | max response (HaCat [1]) -27.5% | max response (KB-3-1) -3.65% | max response (NIH3T3) -15.7%

O=C(COc1ccc(C(=O)c2ccccc2)cc1)NC1CCN(Cc2ccccc2)CC1
active: Potency (CRL-7250) 8200 nM
inactive: max response (HaCat [1]) -11.4% | max response (KB-3-1) -23% | max response (NIH3T3) -2.94%

COc1cc(OC)c2c(=O)[nH]c(-c3cc(C)c(OCCO)c(C)c3)nc2c1
inactive: max response (CRL-7250) -10.3% | max response (HaCat [1]) 1.79% | outcome (KB-3-1) | max response (NIH3T3) -22%

O=C(Nc1ccccc1Cl)c1cnc2ccc(C3CCNCC3)cn12
inactive: max response (KB-3-1) 2.96%
active: Potency (CRL-7250) 1030 nM | Potency (HaCat [1]) 1640 nM | Potency (NIH3T3) 1460 nM

C[C@@H]1CC[C@]2(C(=O)O)CC[C@]3(C)C(=CCC4[C@@]5(C)CC[C@H](O)[C@](C)(C(=O)O)C5CC[C@]43C)C2[C@]1(C)O (stereo partly specified)
inactive: max response (CRL-7250) -2.08% | max response (HaCat [1]) 4.55% | max response (KB-3-1) 0.684% | max response (NIH3T3) -24.1%

CC1=CC2/C=C(\C)CCC(O)C(=O)C(O)CC(=O)C23C(=O)NC(CC(C)C)C3C1C (stereo unspecified)
inactive: outcome (CRL-7250) | max response (HaCat [1]) -78.4% | max response (KB-3-1) 2.51% | max response (NIH3T3) -27%

CC1(C)CCC2(C(=O)OC3OC(COC4OC(CO)C(O)C(O)C4O)C(O)C(O)C3O)CCC3(C)C(=CCC4C5(C)CCC(OC6OCC(O)C(O)C6O)C(C)(C)C5CCC43C)C2C1O (stereo unspecified)
inactive: max response (CRL-7250) -0.133% | max response (HaCat [1]) -3.21% | outcome (KB-3-1) | max response (NIH3T3) -18.4%

O=C(NCCO)c1cccc(-c2cc(Nc3ccc(OC(F)(F)F)cc3)ncn2)c1
inactive: max response (CRL-7250) 0.504% | max response (HaCat [1]) -14.2% | max response (KB-3-1) -22.2% | max response (NIH3T3) -22.6%

C=CCCN1CCC2(CC1)CN(C(=O)c1c(F)cccc1F)c1ccc(Cl)cc12
inactive: outcome (CRL-7250) | max response (HaCat [1]) -0.627% | outcome (KB-3-1) | outcome (NIH3T3)

COc1c2c(nc3occc13)C(CC=C(C)C)(OC)C(O)CC2 (stereo unspecified)
inactive: max response (CRL-7250) -11.5% | max response (HaCat [1]) -1.05% | max response (KB-3-1) -4.13% | max response (NIH3T3) -1.61%

CC(C)Oc1ccc(-c2cnc3c(-c4ccnc5ccccc45)cnn3c2)cc1
inactive: max response (CRL-7250) 0.774% | max response (HaCat [1]) 1.5% | max response (KB-3-1) -13.7% | max response (NIH3T3) 3.7%

CC(C)(Cc1ccccc1)NCC(O)c1ccc(O)c(NS(C)(=O)=O)c1 (stereo unspecified)
inactive: max response (CRL-7250) 0.0508% | max response (HaCat [1]) 2.45% | max response (KB-3-1) -4.4% | max response (NIH3T3) 0.817%

COC(=O)c1ccc(N2CCN(C)CC2)c(NC(=O)c2cccc(OC)c2)c1
inactive: max response (CRL-7250) -14.2% | max response (HaCat [1]) -1.79% | max response (KB-3-1) -6.24% | max response (NIH3T3) 3.28%

CCCC(CCC)C(=O)NCc1ccc2c(cnn2-c2ccccc2OC)c1
inactive: max response (CRL-7250) -29.2% | max response (HaCat [1]) 3.89% | max response (KB-3-1) -13.4% | max response (NIH3T3) 0.011%

CCCCc1ccc(NS(=O)(=O)c2ccc(F)cc2)cc1
inactive: outcome (CRL-7250) | max response (HaCat [1]) -1.98% | max response (KB-3-1) 4.06% | outcome (NIH3T3)

CN1CCc2cc3c(cc2C(=O)Cc2cc4c(cc2C1)OCO4)OCO3
inactive: outcome (CRL-7250) | max response (HaCat [1]) -8.11% | outcome (KB-3-1) | outcome (NIH3T3)

O=C(NCCN1CCN(c2cccc3c2OCCO3)CC1)c1ccc(F)cc1
inactive: max response (CRL-7250) 2.38% | max response (HaCat [1]) -12.9% | max response (KB-3-1) -10.3% | max response (NIH3T3) 2.39%

CC(C)(CNC(=O)c1cccc(-c2noc(C(F)(F)F)n2)c1)c1coc(-c2ccccc2)n1
inactive: max response (CRL-7250) 1.16% | max response (HaCat [1]) -1.63% | max response (KB-3-1) -6.73% | max response (NIH3T3) 4.1%

COCCNCc1ccc(-c2cc3nccc(Oc4ccc(NC(=O)C5(C(=O)Nc6ccc(F)cc6)CC5)cc4F)c3s2)nc1
active: Potency (CRL-7250) 18400 nM | Potency (HaCat [1]) 23100 nM | Potency (KB-3-1) 6510 nM | Potency (NIH3T3) 731 nM

CC1(C)CCC(C)(C)c2cc(C#Cc3ccc(C(=O)O)cc3)ccc21
inactive: max response (CRL-7250) -18.1% | max response (HaCat [1]) -1.18% | max response (KB-3-1) -2.7% | outcome (NIH3T3)

O=S(=O)(NCc1ccccn1)c1ccc(Br)c2ccccc12
inactive: max response (CRL-7250) -0.212% | max response (HaCat [1]) 1.53% | max response (KB-3-1) 0.961% | max response (NIH3T3) -0.344%

CCOc1ccc(Cc2nc(-c3c(C)nc4ccccn34)cs2)cc1
active: Potency (CRL-7250) 51.7 nM | Potency (KB-3-1) 25.9 nM | Potency (NIH3T3) 46.1 nM
inactive: max response (HaCat [1]) -17.5%

Cn1ncnc1[C@@H]1c2n[nH]c(=O)c3cc(F)cc(c23)N[C@H]1c1ccc(F)cc1
inactive: max response (CRL-7250) -10.4% | max response (HaCat [1]) -18% | outcome (KB-3-1) | max response (NIH3T3) -15%

N#Cc1cccc(C(=O)Nc2cc(-c3ccccc3)nn2-c2ccccc2)c1
inactive: max response (CRL-7250) 1.2% | max response (HaCat [1]) 1.42% | max response (KB-3-1) -17% | max response (NIH3T3) -3.88%
